Most compounds without a hit are left out; they make up all but 9.5% or so of the library.
NS1 inh – influenza NS1 inhibition | Potency, µM (titrated, usually from 46.1 µM) | 270,000 compounds, 0.4% hits | AID 2326; note: actives are rising curves; nearly all actives have a fitted effect of over 50% in size
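Read-out: OD600 growth recovery of NS1-expressing budding yeast. Cells grown overnight at 30C in -URA glucose medium, washed, resuspended and diluted 1:100 in 2% galactose assay medium, pH 6.0. Same strain lacking NS1 served as positive control.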
Pf growth 48h – P. falciparum growth inhibition at 48 hours (one generation); P. falciparum luciferase growth in erythrocytes, 48 h; Potency, µM (series often up to 28.7 µM), usual class: inhibitors; 310,000 compounds, 5.9% hits; active = well fitted inhibition curve with a large enough effect; inconclusive = small, poorly fitted or top-dose-only effect, or another doubt; inactive = no such curve, though single readings can be large or run the other way
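In quantitative HTS format, infected erythrocytes bearing luciferase-reporter parasites were treated for a single generation at 37 C. Luminescence after adding detection reagent served as the growth measure.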
Pf growth 96h – P. falciparum growth inhibition at 96 hour, primary screen for plastid delayed-death inhibitors | P. falciparum luciferase reporter growth, 96 h | Potency, µM (series often up to 28.7 µM), most hits filed as inhibitors | 320,000 compounds, 6.9% hits; active = well fitted inhibition curve with a large enough effect; inconclusive = small, poorly fitted or top-dose-only effect, or another doubt; inactive = no such curve, though single readings can be large or run the other way
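Erythrocytes infected with luciferase-expressing P. falciparum were dispensed at 2% hematocrit and 0.05% parasitemia (final), then incubated with compounds 96 hours at 37 C in 5% CO2. Luminescence after detection reagent addition reported growth.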
SARS PLpro yeast – blocks SARS-CoV papain-like protease in a yeast assay. S. cerevisiae expressing SARS-CoV PLpro, growth rescue. Potency, µM (titrated, usually from 32.9 µM), hits mostly activators. 330,000 compounds, 0.19% hits. AID 485353; note: nearly all actives have a fitted effect of over 55% in size
RE007 growth inh – less growth of the S. pombe RE007 Vpr strain; 360,000 compounds, 0.21% hits; AID 651644; Potency, µM (doses to about 92.2 µM), actives largely listed as inhibitors; S. pombe RE007 Vpr strain, BacTiter-Glo ATP luminescence, 24 h; active = well fitted falling curve with a large enough effect; inconclusive = small, poorly fitted or top-dose-only effect; inactive = no such curve, though single readings can be large or run the other way; note: nearly all actives have a fitted effect of over 50% in size
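Fission yeast strain RE007, carrying one chromosomally integrated HIV-1 vpr copy, was seeded at OD 0.01 in PMG+AL medium with 23 nL pinned compound. After 24 h at 30 °C and 99% humidity, viability was read by BacTiter-Glo luminescence.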
A number is an active result; – = inactive; ? = inconclusive; · = not tested or not shown; [ ] = another dose, or the depositor's remark. Unless noted, calls come from the whole dose curve.

SMILES | NS1 inh | Pf growth 48h | Pf growth 96h | SARS PLpro yeast | RE007 growth inh
CCC1Oc2ccc(C)cc2N(CC(=O)N(Cc2cccnc2)Cc2cccc(F)c2)C1=O (stereo unspecified) | – | 11.7µM | – | – | –
COc1cccc2[nH]c3c(N4CCC(C)CC4)ncnc3c12 | – | 9.28µM | ? | – | –
O=C(NCc1ccccc1CN1CCCC1)c1ccc(Cl)c(S(=O)(=O)N2CCCC2)c1 | · | 13µM | 12µM | – | –
O=c1cc(-c2ccc(Cl)cc2)[nH]c2ccccc12 | – | 1.47µM | 2.08µM | – | –
CCC1=C(OC(=O)N(CC)CC)N2C(=O)OC(=NCC3CC3)[C@]2(Cc2ccccc2)[C@H]2C1=CC[C@H]1C(=O)N(c3ccccc3)C(=O)[C@H]12 | – | 2.6µM | 2.9µM | – | –
O=C(Nc1ccc2nc(-c3ccc4nc[nH]c4c3)[nH]c2c1)c1cccs1 | – | 2.6µM | ? | – | –
N#CC1c2ccccc2-c2ccccc2N1C(=O)c1ccccc1 (stereo unspecified) | · | · | · | · | –
CN(C)CCNC(=O)/C(=C/c1ccc(-c2ccc(Cl)cc2Cl)o1)NC(=O)c1ccccc1 | – | 12µM | – | – | –
Cc1ccc(S(=O)(=O)N(CC(=O)NCCSc2ccccn2)c2ccccc2F)cc1 | – | ? | ? | – | –
Cc1ccc(C)c(S(=O)(=O)N2CCCOC2CNC(=O)C(=O)NCCC2=CCCCC2)c1 (stereo unspecified) | – | – | – | – | –
COc1cc(C)ccc1OCCOCCOc1ccccc1Br | – | – | 2.62µM | – | –
COc1cccc(CNC(=O)CCc2ccc(OC)c(OC)c2)c1 | – | · | – | – | –
CC(=O)c1ccc(C(=O)N2CCc3c([nH]c4ccccc34)C2c2ccccn2)s1 (stereo unspecified) | – | ? | ? | – | –
COc1ccc(-n2nc(C(=O)N3CCC(N4CCCCC4)CC3)c3c4ccccc4n(C)c3c2=O)cc1 | – | ? | ? | – | –
COc1ccc(N2CCN(C(=O)CCCC(=O)c3ccccc3)CC2)cc1 | – | – | – | – | –
COc1ccc(C[C@H]2CN3C(=NC[C@@H]3Cc3ccccc3)N2C[C@H](C)NC(=O)CCC2CCCCC2)cc1 | – | 1.7µM | 2.6µM | – | ·
O=C(NNc1ncnc2ccccc12)c1cccc(Cl)c1 | – | – | – | – | –
CCN(CC)c1ccc(NC(=O)CN2CCN(CC(=O)Nc3ccccc3F)CC2)cc1 | – | 12µM | – | – | –
Cc1ccc(C(=O)CC(=O)c2ccccc2)cc1 | – | – | 3.7µM | ? | –
COCC(=O)N1CCC(Oc2ccc(C(=O)N(C)CCCC3CCCC3)cc2)CC1 | – | – | – | – | –
CCOC(=O)C1=C(C)c2ccccc2OC1(C(=O)OCC)C(C)C (stereo unspecified) | · | · | · | – | –
Cc1ccc(NC2=C(NC(=O)c3ccccc3)C(=O)c3ccccc3C2=O)cc1Cl | – | 0.29µM | ? | – | ?
O=C(NCc1cccnc1)Nc1ccccc1C(F)(F)F | – | – | ? | – | –
COCC1CCN(Cc2cn(Cc3ccccc3)nc2-c2cc3ccccc3o2)CC1 | – | ? | – | – | –
CC(=O)Nc1ccc(S(=O)(=O)N2CCCC2C(=O)Nc2ccc3c(c2)OCCO3)cc1 (stereo unspecified) | – | – | – | – | –
SMILES | NS1 inh | Pf growth 48h | Pf growth 96h | SARS PLpro yeast | RE007 growth inh
O=C(c1cn(Cc2ccccc2)nc1-c1ccccc1)N1CCN(c2ccccn2)CC1 | · | 15µM | ? | – | –
O=S(=O)(NCCc1ccccc1)c1ccc(Br)cc1 | – | – | 13µM | – | –
Cc1ccc(-c2cc(C(=O)N/N=C/c3c(C)nn(-c4ccccc4)c3C)[nH]n2)cc1 | ? | 12µM | 6.6µM | – | ·
OCCCC1CCCN(Cc2cn[nH]c2-c2ccc(F)cc2F)C1 (stereo unspecified) | – | – | 7.38µM | – | –
Cc1ccc(-n2nc3c(=O)n(C(C)C(=O)NCCC4=CCCCC4)nc(C)c3c2C)cc1 (stereo unspecified) | – | ? | 9.28µM | – | –
CCCc1c(CC)c(=N)c2ccccc2n1C | – | 0.329µM | – | – | ?
C[C@H](CO)N1C[C@H](C)[C@H](CN(C)S(=O)(=O)c2ccc(Cl)cc2)OCc2ccccc2-c2c(n(C)c3ccccc23)C1=O | · | · | · | · | –
Nc1nonc1-n1nnc(C(=O)N/N=C/c2cc(Br)cs2)c1-c1ccccc1 | – | ? | – | – | –
Cc1ccc2sc(C)[n+](CCO)c2c1 | · | – | – | – | –
CCCCN1C(=O)C(CC(=O)NCC2CCCCC2)CC(C(=O)N2CCOCC2)=C1C (stereo unspecified) | · | · | · | · | –
Cc1c(C(=O)Nc2ccc3nc(N4CCOCC4)sc3c2)oc2ccccc12 | · | 10.4µM | ? | – | ?
CC(C)c1ccc(NC(=O)c2n[nH]c(=O)c3ccccc23)cc1 | · | – | 8.3µM | – | –
CCc1nc2ccc(C(=O)NCCc3c[nH]c4ccccc34)cn2c1N(C)Cc1ccc(N(C)C)cc1 | · | · | · | · | –
COc1ccc(-c2nc3ccc(Br)cn3c2Cc2cccc(Cl)c2)cc1OC | · | · | · | · | –
COc1ccc(-c2nc(NC(=O)C3CCN(c4nc5ccccc5o4)CC3)sc2C)cc1 | – | 8.3µM | · | – | –
Cc1ccc(N2C(=O)CS/C2=N\C(=S)Nc2ccccc2)cc1 | – | – | 4.1µM | – | –
O=C(Nc1ccc(S(=O)(=O)NC2=NCCCCC2)cc1)C1COc2ccccc2O1 (stereo unspecified) | – | ? | ? | – | –
CCc1ccc(C(C)NC(=S)NC2CCCCC2)cc1 (stereo unspecified) | – | ? | – | ? | –
OC1(c2cccc(C(F)(F)F)c2)CCN(c2ncnc3c2[nH]c2ccccc23)CC1 | – | – | – | – | –
Cc1ccc(C)c2c1CCCC2=O | · | · | · | · | –
Cc1cc(NC(=O)COc2ccc(C)c(C)c2)no1 | – | – | ? | – | –
CC(C)CCN1CCN(Cc2cccn2-c2ccccn2)CC1CCO (stereo unspecified) | – | – | – | – | –
Cc1ccc(C(C)(C)c2ccc(C)cc2)cc1 | · | – | – | · | ·
O=C(NCCCN1CCCC1=O)C1CCCO1 (stereo unspecified) | · | – | – | – | –
CCn1c(SCC(=O)N2CCC(C)CC2)nnc1-c1ccco1 | – | – | – | – | –
SMILES | NS1 inh | Pf growth 48h | Pf growth 96h | SARS PLpro yeast | RE007 growth inh
CCOc1ccc(C(C)NC(=O)c2ccc3c(c2)NC(=O)C(C)S3)cc1OCC (stereo unspecified) | · | 2.33µM | 1.85µM | – | –
CCN(CC)S(=O)(=O)c1ccc(NC(=O)c2ccc(CN3CCOCC3)cc2)cc1 | – | 6.57µM | – | – | –
CC(C)=C[C@@H]1C[C@H](C)[C@H]2CC[C@H](C)c3c(O)c(O)c(C)c1c32 | · | 3.7µM | 10.4µM | – | –
CCOC(=O)N1CCN(CCC(=O)c2ccc(Cl)cc2)CC1 | – | – | – | – | 32µM
COCc1c(C(=O)NCc2ccccc2CN2CCCC2)oc2ccccc12 | · | ? | 9.3µM | – | –
Cc1ccc(OCC2Cn3c(nc4c3c(=O)[nH]c(=O)n4C)O2)cc1C (stereo unspecified) | – | – | – | – | –
COCCn1c(C)cc(C2=NNC(=NC(C)(C)C)SC2)c1C | – | 11.7µM | ? | – | –
COCC(=O)O[C@]1(CCN(C)CCCc2nc3ccccc3[nH]2)CCc2cc(F)ccc2[C@@H]1C(C)C | – | 1.5µM | 2.4µM | – | –[18.4 µM]

From PubChem
